# Results: PubChem BioAssay (NCATS)
# Results filed as inconclusive are left out. Entries that show only a call come without a potency. Active and inactive are the calls of the source. Calls follow the shape of the dose curve; as a rule, active = well fitted curve in the direction sought with a large enough effect; inconclusive = small, poorly fitted or top-dose-only effect, or another doubt; inactive = no such curve, though single readings can be large; an effect the other way counts as inactive or inconclusive.
# Target: Lysine-specific demethylase 5B (Homo sapiens) (UniProt Q9UGL1)
# Sequence (Q9UGL1 whole entry, looked up): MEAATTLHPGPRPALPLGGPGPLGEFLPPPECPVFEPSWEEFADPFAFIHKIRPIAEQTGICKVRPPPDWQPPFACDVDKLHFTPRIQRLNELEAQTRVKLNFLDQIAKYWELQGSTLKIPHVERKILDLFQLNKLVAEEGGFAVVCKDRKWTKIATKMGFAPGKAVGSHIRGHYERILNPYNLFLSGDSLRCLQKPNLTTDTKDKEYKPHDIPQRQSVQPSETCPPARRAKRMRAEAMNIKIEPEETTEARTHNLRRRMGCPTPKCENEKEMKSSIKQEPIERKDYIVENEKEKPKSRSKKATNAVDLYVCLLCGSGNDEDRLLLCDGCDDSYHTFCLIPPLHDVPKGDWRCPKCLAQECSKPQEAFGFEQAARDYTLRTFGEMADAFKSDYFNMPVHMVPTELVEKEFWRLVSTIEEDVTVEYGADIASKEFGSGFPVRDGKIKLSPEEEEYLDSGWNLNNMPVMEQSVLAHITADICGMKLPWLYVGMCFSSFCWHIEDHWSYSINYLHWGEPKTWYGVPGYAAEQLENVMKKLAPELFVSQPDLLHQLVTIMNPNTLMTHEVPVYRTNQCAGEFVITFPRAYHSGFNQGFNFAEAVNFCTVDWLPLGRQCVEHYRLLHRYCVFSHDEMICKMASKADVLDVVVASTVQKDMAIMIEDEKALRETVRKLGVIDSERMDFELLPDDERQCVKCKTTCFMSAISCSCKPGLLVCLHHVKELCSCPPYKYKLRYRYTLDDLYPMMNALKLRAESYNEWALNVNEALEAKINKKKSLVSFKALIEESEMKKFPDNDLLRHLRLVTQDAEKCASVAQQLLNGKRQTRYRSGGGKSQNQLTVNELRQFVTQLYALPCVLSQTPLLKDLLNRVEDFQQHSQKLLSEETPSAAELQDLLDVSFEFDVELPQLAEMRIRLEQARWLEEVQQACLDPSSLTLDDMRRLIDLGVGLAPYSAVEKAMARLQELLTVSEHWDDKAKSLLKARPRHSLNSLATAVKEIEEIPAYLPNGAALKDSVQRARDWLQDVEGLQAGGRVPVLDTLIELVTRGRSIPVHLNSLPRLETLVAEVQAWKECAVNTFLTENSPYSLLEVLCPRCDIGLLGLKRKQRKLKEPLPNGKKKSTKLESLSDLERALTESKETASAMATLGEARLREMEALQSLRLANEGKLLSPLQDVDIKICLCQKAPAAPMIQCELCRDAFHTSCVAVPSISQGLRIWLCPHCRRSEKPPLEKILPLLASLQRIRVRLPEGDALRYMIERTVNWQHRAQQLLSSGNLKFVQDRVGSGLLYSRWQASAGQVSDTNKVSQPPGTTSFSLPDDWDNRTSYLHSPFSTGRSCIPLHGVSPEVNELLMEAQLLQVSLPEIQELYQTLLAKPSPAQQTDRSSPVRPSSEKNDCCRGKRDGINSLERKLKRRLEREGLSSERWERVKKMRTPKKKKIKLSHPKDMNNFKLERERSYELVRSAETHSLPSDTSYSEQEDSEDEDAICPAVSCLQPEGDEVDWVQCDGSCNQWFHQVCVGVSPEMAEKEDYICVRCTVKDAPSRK
# Assay: Optimization screen for KDM5B Histone Demethylases FDH coupled qHTS against the LOPAC library (AID 1347166)
# Conditions: KDM5B demethylation, FDH-coupled NADH fluorescence (FDH is formaldehyde dehydrogenase); series mostly up to 57.5 µM
# Outline: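 KDM5BDeltaAP (200nM final) preincubated 10 min with compound, then 12.5uM H3K4Me3, 25uM a-ketoglutarate, ascorbate, Fe(II), NAD+ and FDH added; 50mM HEPES pH 7.5, 0.01% Tween-20. NADH fluorescence (340/450 nm) change over 30 min, room temperature.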
row,SMILES,Potency
1,NC(=O)COc1c(F)cc(SCCNS(=O)(=O)c2ccccc2)cc1F,inactive
2,C=CCN(C1=NCCN1)c1c(Cl)cccc1Cl,inactive
3,CN1CCc2cccc(Cl)c2CC1,inactive
4,C[C@H](N)CN1CCc2ccc(Br)cc21,inactive
5,OCc1cnc[nH]1,inactive
6,C[C@H](Cc1ccc2c(c1)OC(C(=O)O)(C(=O)O)O2)NC[C@H](O)c1cccc(Cl)c1,inactive
7,CCCN(CCC)C1Cc2cc(OC)c(OC)cc2C1,inactive
8,C[C@@H]1[C@@H]2Cc3ccc(O)cc3[C@@]1(C)CCN2CC1CC1,inactive
9,Clc1cc(I)cc(Cl)c1NC1=NCCN1,inactive
10,C[C@@H]1O[C@@H](O[C@H]2C[C@@H](O)[C@]3(CO)[C@@H]4C(CC[C@]3(O)C2)[C@@]2(O)CC[C@H]([C@@H]3COC(=O)C3)[C@@]2(C)C[C@H]4O)[C@H](O)[C@H](O)[C@H]1O (stereo partly specified),inactive
11,CN1C2CCC1CC(OC(c1ccccc1)c1ccccc1N)C2 (stereo unspecified),inactive
12,NC(=O)c1ccc(OCC(O)CN2CC=C(c3ccc(F)cc3)CC2)cc1 (stereo unspecified),inactive
13,CC(N)c1cccc(Cl)c1Cl (stereo unspecified),inactive
14,CC(C)(C)c1o[nH]c(=O)c1CC(N)C(=O)O (stereo unspecified),inactive
15,C[Se]C[C@H](N)C(=O)O,inactive
16,C[C@@H]1O[C@H](C[N+](C)(C)C)CS1,inactive
17,CC(C)(C)c1cc(C=C(C#N)C#N)cc(C(C)(C)C)c1O,inactive
18,Cc1cc([C@@H]2CCCN2C)on1,inactive
19,CCCN(CCC)[C@H]1CCc2c(F)ccc(O)c2C1,inactive

row,SMILES,Potency
1,CCn1cnc2c(Nc3cccc(Cl)c3)nc(N[C@@H]3CCCC[C@@H]3N)nc21,inactive
2,Oc1ccc2c3c1O[C@H]1c4[nH]c5ccccc5c4C[C@@]4(O)C(C2)N(CC2CC2)CCC314 (stereo partly specified),inactive
3,CCCn1c(C)c(C(=O)c2ccc3ccccc3c2)c2ccccc21,inactive
4,c1ccc2cc(CC3=NCCN3)ccc2c1,inactive
5,C[N+]1(C)CCN(c2ccccc2)CC1,inactive
6,COC(=O)N1CCN(C(=O)Cc2ccc(Cl)c(Cl)c2)C(CN2CCCC2)C1 (stereo unspecified),inactive
7,Oc1ccc2c3c1O[C@H]1c4oc5ccccc5c4C[C@@]4(O)C(C2)N(CC2CC2)CCC314 (stereo partly specified),inactive
8,N#CCCN,inactive
9,N[C@@H](Cn1ccc(=O)[nH]c1=O)C(=O)O,inactive
10,CCCCCCC(C)(C)c1ccc([C@@H]2C[C@H](O)CC[C@H]2CCCO)c(O)c1,inactive
11,CCCC[N+]1(C)C2CC(OC(=O)[C@H](CO)c3ccccc3)CC1C1OC12 (stereo partly specified),inactive
12,C=CCN1CCC23c4c5ccc(O)c4O[C@H]2C(=O)CC[C@@]3(O)C1C5 (stereo partly specified),inactive
13,CCCn1c(=O)c2[nH]c(C3CCCC3)nc2n(CCCOC(=O)c2ccc(S(=O)(=O)F)cc2)c1=O,inactive
14,N=C(N)c1ccc(CS(=O)(=O)F)cc1,inactive
15,Cc1o[nH]c(=O)c1CC(N)C(=O)O (stereo unspecified),inactive
16,CC(N)Cc1c[nH]c2ccc(OCc3cccs3)cc12 (stereo unspecified),inactive
17,CN1CCC(c2c[nH]c3ccc(O)cc23)CC1,inactive
18,NC(C(=O)O)c1cc(=O)[nH]o1 (stereo unspecified),inactive
19,COc1ccc2c(c1)[C@@]13CCCC[C@H]1[C@@H](C2)NCC3,inactive

# System: not listed separately
# Assay: Tertiary RLuc qRT-PCR qHTS assay for Zika virus inhibitors (AID 1347169); also: nearly all actives have a fitted effect of over 55% in size; also: potency is read from the fitted curve at half-maximal effect; as to activity change, negative = inhibition: top concentration of the series differs between compounds
# Conditions: infected Vero cells, reporter luminescence, 48-72 h; series mostly up to 45.9 µM
# Outline: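 Luminescence read-out: live-cell Renilla luciferase substrate applied to infected Vero cells, signal measured after 1-1.5 hrs. Cells had received compound before ZIKV-RLuc (Cambodian strain, MOI 1-2) infection and were incubated 48-72 hrs at 37 degrees C.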
SMILES,Potency,"activity change, negative = inhibition"
C[C@@H]1[C@@H]2Cc3ccc(O)cc3[C@@]1(C)CCN2CC1CC1,inactive,
CC[C@H](C)[C@H]1O[C@]2(C=C[C@@H]1C)C[C@@H]1C[C@@H](C/C=C(\C)[C@@H](O[C@H]3C[C@H](OC)[C@@H](O[C@H]4C[C@H](OC)[C@@H](O)[C@H](C)O4)[C@H](C)O3)[C@@H](C)/C=C/C=C3\CO[C@@H]4[C@H](O)C(C)=C[C@@H](C(=O)O1)[C@]34O)O2,20.8 µM (active),
Oc1cc(Cl)c(Cl)cc1Cl,,-13.8% [at 5.25 µM] (inactive)
